Experimental findings from PubChem BioAssay AID777 (Sanford-Burnham Center for Chemical Genomics, 2007) are described below.

Screen size: about 96,000 compounds; about 19,000 (20%) were called active. Only a sample is shown. Values without a mark were called inactive.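 Rule for the calls: active = blocking of liver enzyme CYP2C9 beyond about 50% at 5 µM (limit read from the data); inactive = the rest.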

Usually inhibition stands for the drop in the measured response relative to a control, in per cent.

Chain of Cytochrome P450 2C9 (Homo sapiens) (P11712 whole entry, looked up): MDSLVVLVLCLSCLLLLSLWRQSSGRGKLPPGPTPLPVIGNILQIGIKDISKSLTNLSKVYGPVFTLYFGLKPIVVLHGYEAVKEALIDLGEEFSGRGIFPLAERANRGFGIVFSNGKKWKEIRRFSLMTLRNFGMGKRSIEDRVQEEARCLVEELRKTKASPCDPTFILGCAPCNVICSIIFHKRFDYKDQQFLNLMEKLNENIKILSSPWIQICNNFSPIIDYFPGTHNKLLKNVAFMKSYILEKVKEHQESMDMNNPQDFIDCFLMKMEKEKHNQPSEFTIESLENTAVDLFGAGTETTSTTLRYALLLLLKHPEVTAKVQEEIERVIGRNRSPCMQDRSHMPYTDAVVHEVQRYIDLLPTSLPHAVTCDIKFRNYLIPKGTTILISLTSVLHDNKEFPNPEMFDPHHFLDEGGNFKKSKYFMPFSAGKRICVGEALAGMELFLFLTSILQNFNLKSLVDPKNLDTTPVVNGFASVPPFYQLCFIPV

This test has as its target Cytochrome P450 2C9 (Homo sapiens) (UniProt P11712). Nature of the test: blockers of cytochrome P450 2C9 activity – biochemical, luminescence, ADME assay, primary screen (AID 777). The following applies: CYP2C9 Supersomes, luciferin-H conversion, at 5 µM, active compounds read high.
Turning to `CC(C)(C)OC(=O)c1c(N)n(CCCN2CCCC2=O)c2nc3ccccc3nc12`, the inhibition is -1.7%.
Turning to `COc1ccc(C(C#N)Nc2ccccc2C)cc1` (stereo not drawn), the inhibition is 4.4%.
For the compound `CCOC(=O)c1sc(NC(=O)C(CC)Sc2nccn2C)nc1C` (stereo not drawn), the inhibition is 45.4%.
Under `CSc1ccc(Cl)c(C(=O)OCC(=O)N2CC(C)OC(C)C2)c1` (stereo not drawn) stands -24.7%.
Take `CC1Cc2ccccc2N1C(=O)CSc1nnc(-c2ccc(S(=O)(=O)N3CCCCC3)cc2)o1` (stereo not drawn): the inhibition is 31.7%.
Turning to `COc1ccccc1N1CCN(C(=O)c2c(-c3c(Cl)cccc3Cl)noc2C)CC1`, the inhibition is 88% (active).
With `Cn1c(=O)c(=O)n(C)c2cc(S(=O)(=O)NCCc3ccccc3)ccc21`, the inhibition was 23.4%.
In the case of `CC1(C)Oc2ccc3ccc(=O)oc3c2/C(=C/NCCO)C1=O`, the inhibition is 4.1%.
As for `O=C(Nc1ccc(Cl)cc1)c1ccsn1`, the inhibition is -4.3%.
`CCCn1nnnc1NC(=O)COc1ccc(Cl)cc1C`: the inhibition was 46.7%.
In the case of `CC(c1ccco1)N(C(=O)c1ccc(S(=O)(=O)N2CCCCC2)cc1)c1ccccn1` (stereo not drawn), the inhibition was 56.9% (active).
For the compound `Cc1cc(C)cc(OCc2nnc(SCC(=O)Nc3ccccc3)o2)c1`, the inhibition is -3%.
`CS(=O)(=O)c1ccc2nc(NC(=O)C3C4C=CC(C4)C3C(=O)O)sc2c1` (stereo not drawn): the inhibition is -5.4%.
Consider `COc1ccc(OC)c(S(=O)(=O)N(C)CC(=O)N2CCN(c3ccccc3)CC2)c1`, for which the inhibition was 78.3% (active).
As to `COc1ccc(Cl)cc1C(=O)NCC#N`, the inhibition was -80.7%.
The same measure for `COc1ccc(C(=O)Nc2ccc(F)cc2F)cc1`: 15.2%.
The same measure for `O=C(NC12CC3CC(CC(C3)C1)C2)N1CCCC(CO)C1` (stereo not drawn): 12.4%.
Consider `Cc1cc(C)n2nc(C(=O)Oc3ccc4c(c3)OCO4)nc2n1`, for which the inhibition was -31.5%.
Take `Cc1cc(=O)n2nc(N3CCCC(C(=O)NCCC4=CCCCC4)C3)sc2n1` (stereo not drawn): the inhibition is 61.7% (active).
`COC(=O)c1sccc1NC(=O)CCC1CCCC1`: the inhibition was -11.7%.
The same measure for `COC(=O)c1ccccc1NC(=O)C1CCN(S(=O)(=O)c2cc(OC)ccc2OC)CC1`: 92.2% (active); for `CC(=O)OCc1cc2cc(C)ccc2[nH]c1=O`: -8%; for `Nc1c(-c2ccc(F)cc2)cnn1C1CCS(=O)(=O)C1` (stereo not drawn): -14.9%.
`Fc1ccc(CNc2nc3ccccc3n3nnnc23)cc1`: the inhibition is 11.6%.
For `CCCOc1ccc(C2c3c(oc4cc(C)c(C)cc4c3=O)C(=O)N2CCCN2CCOCC2)cc1` (stereo not drawn), the inhibition is 90.7% (active).
As to `CCN(c1ccccc1)S(=O)(=O)c1ccc(C(=O)Nc2nccs2)cc1`, the inhibition was 23.3%.
With `CNC(=O)c1ccc2nc(NC(C)=O)sc2c1`, the inhibition is 21.5%.
Turning to `O=C(NCCCCCCNC(=O)NCc1ccco1)NCc1ccco1`, the inhibition was -11.1%.
The same measure for `C#CCSc1nnc(-c2sc3ccccc3c2Cl)o1`: 26.7%; for `CCC(=O)Nc1nc2ccccc2n1Cc1ccccc1C`: -6.9%; for `CCOC(=O)CN(C(=O)CN1CCOCC1)c1ccc(Br)cc1`: 5.6%.
The same measure for `c1ccc(Nc2nc(-c3ccncc3)cs2)nc1`: 92.9% (active).
Take `CCOC(=O)c1cnc(SCc2nc(N)nc(Nc3ccc(OC)cc3)n2)nc1N`: the inhibition is 40.5%.
Under `Cc1cccc(-n2cnc(C(=O)Nc3cccnc3)c2)n1` stands 88.2% (active).
Consider `Cc1[nH]n(-c2cccc(Cl)c2)c(=O)c1/C=N/n1c(C)nc2ccccc2c1=O`, for which the inhibition was 70.7% (active).
The same measure for `Cc1csc(OCC(=O)Nc2ccc(C)c(C)c2)n1`: 4.4%; for `CCOC(=O)c1c(-c2ccccc2)csc1NC(=S)NC(=O)c1ccccc1`: 55% (active).
Under `CC(C)(C)c1nc(NCC2CCCO2)c2nnn(Cc3ccccc3)c2n1` (stereo not drawn) stands 32.7%; under `c1cnc(Nc2nc(-c3ccc4ccccc4c3)cs2)nc1`, -3.5%.
Regarding `CCOc1ccc(S(=O)(=O)N(CC(=O)O)c2ccccc2)cc1`, the inhibition is 17.7%.
Under `O=C(CSc1nnc(-c2cccs2)n1-c1ccccc1)N1CCN(C(=O)c2ccco2)CC1` stands 23.6%; under `CCOc1ccc(CN(Cc2ccco2)C(c2cccs2)c2nnnn2C(C)(C)C)cc1` (stereo not drawn), 77.2% (active).
Consider `CCSc1nnc(-c2cc3c(s2)-c2ccccc2CC3)o1`, for which the inhibition was -16.8%.
As for `Cc1cc(=O)oc(C)c1C(=O)N1CCCCC1`, the inhibition was 4.9%.
Regarding `Cc1nnc(SCC(=O)N2CCN(c3ccccc3)CC2)n1-c1ccccc1`, the inhibition is 1.8%.
For `Fc1c(F)c(C(F)(F)F)c(F)c(F)c1N1CCN(c2ccc3nnc(C(F)(F)F)n3n2)CC1`, the inhibition was 5.9%.
The same measure for `COc1ccc(-c2nc3ccccc3n2CCC(C)C)cc1OC`: 59.6% (active); for `CSc1nc(O)c(Cc2ccccc2)c(=O)[nH]1`: 7.9%; for `CC1=C(C(=O)OCc2ccccc2)C(c2ccco2)n2ncnc2N1` (stereo not drawn): 17.6%.
Regarding `CCN1CCN(C(c2cccnc2)c2cc(Cl)c3cccnc3c2O)CC1` (stereo not drawn), the inhibition is 29.8%.
Take `CCN1CCN(C(=O)CN(C)S(=O)(=O)c2ccc(OC)cc2)CC1`: the inhibition was -20.1%.
For `CC1=CC(C)(C)NC(=S)N1c1ccccc1`, the inhibition is 13.8%.
Consider `CCCNC(=S)NC1CC2CCCC(C1)N2CC(C)C` (stereo not drawn), for which the inhibition is -4.2%.
As for `CCOC(=O)N1CCN(C(=O)c2nn(-c3ccc(C)cc3)c(=O)c3c2c2ccccc2n3C)CC1`, the inhibition was 8.8%.
Consider `CCOc1cccc(-c2nnc3sc(COc4ccc(OC)cc4)nn23)c1`, for which the inhibition was 20.9%.
Take `CCOC(=O)N1CCN(C(=O)c2cnc3n(c2=O)CCS3)CC1`: the inhibition was -13.7%.
Regarding `O=C1CSC(c2ccccc2)N1c1nc(-c2ccc(Cl)cc2Cl)cs1` (stereo not drawn), the inhibition was 21.8%.
Under `COc1cc(-c2noc(C3CCCN(S(=O)(=O)c4cccc(Cl)c4)C3)n2)cc(OC)c1OC` (stereo not drawn) stands 85.3% (active); under `CSc1nc(-c2ccco2)nn1C(=O)CCc1ccccc1`, -12.3%.
For `C#CCN1CC(C)/C(=N/O)CC1C` (stereo not drawn), the inhibition was -28.8%.
With `O=C(Nc1nccs1)c1cc(S(=O)(=O)N2CCOCC2)c(Cl)cc1Cl`, the inhibition is 15.1%.
Turning to `O=C(Nc1ccc(S(=O)(=O)N2CCCCC2)cc1)c1cnccn1`, the inhibition is 23.2%.
Regarding `Cc1c(C(=O)NCC2CCCO2)sc2nc(-c3ccccc3)cn12` (stereo not drawn), the inhibition was 28.3%.
